Results as given in PubChem BioAssay AID577 (University of Pittsburgh Molecular Library Screening Center, 2007).
About 120 (0.18%) of roughly 65,000 compounds were called active. No stated cut-off is given here; in the data, active means z-score below about -3; inactive means the rest. Many of the other results were omitted from the sample, so actives are more common in it than they were.

molecular target: Genome polyprotein (West Nile virus) (UniProt P06935); assay: West Nile NS2B-NS3 proteinase blockers – biochemical, fluorogenic substrate, primary screen (AID 577); conditions: WNV NS2B-NS3 protease, fluorogenic substrate Ex360/Em465; hits give low values
Sequence (P06935 1371-1501 limits assumed): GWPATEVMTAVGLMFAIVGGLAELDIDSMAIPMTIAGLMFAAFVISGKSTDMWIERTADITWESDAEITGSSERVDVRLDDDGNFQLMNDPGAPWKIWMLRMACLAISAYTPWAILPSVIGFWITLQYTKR
Sequence (P06935 1502-1679 limits assumed): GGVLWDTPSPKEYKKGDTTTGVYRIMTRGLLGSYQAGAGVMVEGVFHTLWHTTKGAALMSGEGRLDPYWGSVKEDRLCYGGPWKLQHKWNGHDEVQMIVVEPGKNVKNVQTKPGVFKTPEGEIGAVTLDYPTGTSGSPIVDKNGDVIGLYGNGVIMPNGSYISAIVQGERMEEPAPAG

z-score, inactive:
Cn1c(=NC(=O)c2cnccn2)sc2ccccc21 -1.53
CCOc1ccccc1Nc1nnc(SCC(=O)Nc2cc(C)on2)s1 -1.46
CCOC(=O)C1=C(CNC2CCCCC2)NC(=O)NC1c1cc(C)ccc1C (stereo not drawn) -0.35
CC(NC(=O)c1ccc(Cl)cc1)C(=O)N1CCCCC1 (stereo not drawn) -0.48
Cc1ccc(C)c(NC(=O)C2CC(=O)N(C(C)C)C2)c1 (stereo not drawn) -0.7
CCOc1ccc(-c2nnc(-c3ccco3)o2)cc1 -0.08
CCOC(=O)N1CCC(NC(=O)c2ccc3nc(N4CCOCC4)sc3c2)CC1 -0.98
CCCOc1ccc(Cn2c(O)cc(=O)[nH]c2=O)cc1 0.4
O=C(NCc1cn2ccsc2n1)Nc1ccc(Cl)cc1 -0.25
Fc1ccc(OCc2nn3c(Cn4nnc5ccccc54)nnc3s2)cc1 1.56
O=C(CC1N=C2c3ccccc3N=C(SCc3ccccc3Cl)N2C1=O)NCc1ccco1 (stereo not drawn) 1.46
COc1ccc(-c2ccc(Nc3ccc(S(=O)(=O)N4CCCC4)cc3)nn2)cc1OC -0.56
CCN(CC)C(=O)CSc1nnc(-c2cnccn2)n1-c1ccc(C)cc1 0.78
CCn1cc(C(=O)N2CCN(C3CCCCC3)CC2)c2cc(OC)c(OC)cc2c1=O 0.44
COc1cc2c(cc1NC(=O)CN1CCN(S(=O)(=O)c3ccc(F)cc3)CC1)oc1ccccc12 -0.05
COc1ccc(S(=O)(=O)N2CCN(c3ncnc4c(-c5ccccc5)nsc34)CC2)cc1 -0.64
CC(=O)N1C(=O)C2(Nc3ccccc3N2)c2ccccc21 -0.34
COCc1cc(C)nc(SCC(=O)Nc2cccc(C)c2)c1C#N 1.36
O=C(Cn1c(-c2ccccn2)nc2ccccc21)NCCN1CCOCC1 0.41
COc1ccc(OC)c(-n2cc3c(=O)n(C)c(=O)n(C)c3c2)c1 0.45
CCn1cc(C(=O)NC2CCCCCC2)c(=O)c2cc(S(=O)(=O)N3CCCCC3)ccc21 -1.17
CCCCN=C(N)/C(C(=O)OCC)=C(\O)c1ccc(OC)cc1 0.82
Clc1ccc(Cc2nn3c(-c4ccncc4)nnc3s2)cc1 0.04
